In PubChem BioAssay (NCATS) one finds Potency and outcome data, which are given here for 32 molecules.

Assay [1] addresses T1, Tyrosine-protein phosphatase non-receptor type substrate 1 (Homo sapiens) + Leukocyte surface antigen CD47 (Homo sapiens) (UniProt P78324+Q08722). Briefly: CD47-SIRPalpha protein protein interaction - LANCE assay qHTS validation (AID 1347057; active means well fitted curve in the direction sought with a large enough effect in the signal ratio, with a control signal flat, not every such curve was filed as active; the % refers to the signal ratio; further: series mostly up to about 38 µM). Put shortly: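 First, His-tagged CD47 and Eu-labelled anti-His antibody met the compound for 30 min; next, site-specifically biotinylated SIRPalpha was added for 30 min; finally streptavidin-APC was added before reading the TR-FRET ratio.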

Assay [2] concerns the target T1, Tyrosine-protein phosphatase non-receptor type substrate 1 (Homo sapiens) + Leukocyte surface antigen CD47 (Homo sapiens). Nature of the assay: CD47-SIRPalpha protein protein interaction - HTRF assay qHTS validation (AID 1347058; active means well fitted curve in the direction sought with a large enough effect in the signal ratio, not every such curve was filed as active; the % refers to the signal ratio; further: series mostly up to about 38 µM). In outline:
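TR-FRET read (Ch1/Ch2 ratio) of soluble extracellular CD47 and Avi-biotinylated SIRPalpha domains in PBS pH 7.4 with 0.05% IGEPAL; 7-point compound titration. Sequential 30 min room-temperature steps; non-biotinylated SIRPalpha as control inhibitor.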

The target is the same in assay [3]. Briefly: CD47-SIRPalpha protein protein interaction - Alpha assay qHTS validation (AID 1347059).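 Further: bead proximity luminescence from CD47 binding SIRPalpha after compound preincubation with SIRPalpha.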 Put shortly:
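Soluble extracellular domains: Avi-tag biotinylated SIRPalpha (25 nM) preincubated 30 min RT with compound, then 6His-CD47 (12.5 nM) 30 min; Ni-NTA acceptor and streptavidin donor beads (10 ug/mL) 30 min, AlphaScreen read. PBS pH 7.4, 0.05% IGEPAL.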

The target in assay [4] is Parathyroid hormone/parathyroid hormone-related peptide receptor (Homo sapiens) (UniProt Q03431). Nature of the assay: qHTS for PTHR1 Agonists: Optimization Screen against the NCGC LOPAC library (AID 1347079).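 Further: GloSensor cAMP luminescence in HEK-293 GP2 cells expressing human PTHR1 with IBMX.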 Further: potency means the concentration at half of the fitted maximal effect. Put shortly:
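Agonist readout: GloSensor cAMP luminescence, read after 15 min at room temperature. HEK-293-derived GP2 line carries PTHR1; compounds tested as a titration for 1 hr at 37C in presence of IBMX. M-PTH (1-15) served as control.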
In general terms: qHTS replaces the single test concentration by a dilution series.

The target in assay [5] is N-terminal Xaa-Pro-Lys N-methyltransferase 1 (Homo sapiens) (UniProt Q9BV86). Briefly: qHTS Assay for Inhibitors of N-terminal methyltransferase 1 (NTMT1): LOPAC validation of the NTMT1 SAHH-coupled ThioGlo3 Assay (AID 1347143). Further: nearly all actives have a fitted effect of over 70% in size. Further: potency means the concentration at half of the fitted maximal effect. In outline: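 Fluorescence read-out (excitation 340nm, emission 450nm) of SAH-derived thiol, measured via SAHH coupling and ThioGlo3, taken immediately and after a 30 min room-temperature reaction, then normalized to the background read. Enzyme: NTMT1 at 125nM; cofactor SAM 100uM in the added reagent.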
Sequence of N-terminal Xaa-Pro-Lys N-methyltransferase 1 (Homo sapiens) (Q9BV86 whole entry, looked up): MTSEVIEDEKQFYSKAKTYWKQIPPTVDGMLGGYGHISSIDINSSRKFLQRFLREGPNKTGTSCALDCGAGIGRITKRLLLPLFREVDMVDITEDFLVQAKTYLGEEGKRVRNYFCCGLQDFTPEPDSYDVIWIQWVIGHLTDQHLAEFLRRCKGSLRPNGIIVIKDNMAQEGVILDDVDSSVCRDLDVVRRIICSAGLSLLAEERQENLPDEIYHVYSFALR

The test system of assay [6] is Zika virus NS2B-NS3 protease (unlinked). Nature of the assay: Optimization of GU AMC qHTS for Zika virus inhibitors: Unlinked NS2B-NS3 protease assay (AID 1347151). Further: nearly all actives have a fitted effect of over 80% in size. Further: potency means the concentration at half of the fitted maximal effect. Put shortly:
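Noncovalent NS2B hydrophilic domain–NS3 protease complex (25 nM final) in 10 mM Tris-HCl pH 8.0, 0.01% Tween 20; AMC substrate, room temperature 15 min (~20% conversion); fluorescence change normalized, 4-parameter Hill fit.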

In another assay the target is Furin (Homo sapiens) (UniProt P09958). Nature of the assay: Furin counterscreen qHTS for Zika virus inhibitors (AID 1347149).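 Further: purified recombinant full-length human furin enzyme at 5 nM; fluorescence gain from furin cutting a BOC-RVRR-AMC peptide substrate over 15 min; top concentration of the series differs between compounds; nearly all actives have a fitted effect of over 70% in size.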 In outline:
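Fluorogenic cleavage of BOC-RVRR-AMC (2 microM final, Km ~15 µM) was monitored (ex 340, em 450 nm) at 37C after 15 min RT preincubation of 5 nM furin with compounds in HEPES pH 7.0 buffer with CaCl2 and Triton X-100. Percent inhibition was fitted to a 4-parameter Hill curve.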
In general terms: Counterscreens check selectivity or assay interference.

Assay [7] concerns Zika virus NS2B-NS3 protease (linked construct). Nature of the assay: Confirmatory screen NINDS AMC qHTS for Zika virus inhibitors (AID 1347152).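 Further: AMC fluorescence gain from cleaved Bz-Nle-KRR-AMC substrate over 15 min; top concentration of the series differs between compounds; nearly all actives have a fitted effect of over 70% in size.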 Put shortly: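 Linked NS2B-NS3 protease, 1 nM, in 10 mM Tris-HCl pH 8.0, 0.01% Tween 20; compounds preincubated 15 min at room temperature. Nle-KRR-AMC 10 microM (Km 18.3 µM); 15-min fluorescence change (340/450 nm) fitted to 4-parameter Hill.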

Assay [8] concerns Zika virus NS2B-NS3 protease (unlinked complex). Briefly: Confirmatory screen GU AMC qHTS for Zika virus inhibitors (AID 1347153). Further: nearly all actives have a fitted effect of over 70% in size. In outline: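 Noncovalent NS2B hydrophilic domain/NS3 protease complex (25 nM) in 10 mM Tris-HCl pH 8.0, 0.01% Tween 20 was preincubated 15 min at room temperature with compounds. Then 10 µM AMC substrate (Km 18.3 µM) was added; fluorescence was read over 15 min and fitted to a 4-parameter Hill equation.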

SMILES strings stand for the structures. Results filed as inconclusive are left out. Calls of active or inactive are those of the source. Unless noted, the call rests on the fitted dose curve; in most records, active means well fitted curve in the direction sought with a large enough effect; inconclusive means small, poorly fitted or top-dose-only effect, or another doubt; inactive means no such curve, though single readings can be large; an effect the other way counts as inactive or inconclusive.

Sequence of Parathyroid hormone/parathyroid hormone-related peptide receptor (Homo sapiens) (Q03431 whole entry, looked up): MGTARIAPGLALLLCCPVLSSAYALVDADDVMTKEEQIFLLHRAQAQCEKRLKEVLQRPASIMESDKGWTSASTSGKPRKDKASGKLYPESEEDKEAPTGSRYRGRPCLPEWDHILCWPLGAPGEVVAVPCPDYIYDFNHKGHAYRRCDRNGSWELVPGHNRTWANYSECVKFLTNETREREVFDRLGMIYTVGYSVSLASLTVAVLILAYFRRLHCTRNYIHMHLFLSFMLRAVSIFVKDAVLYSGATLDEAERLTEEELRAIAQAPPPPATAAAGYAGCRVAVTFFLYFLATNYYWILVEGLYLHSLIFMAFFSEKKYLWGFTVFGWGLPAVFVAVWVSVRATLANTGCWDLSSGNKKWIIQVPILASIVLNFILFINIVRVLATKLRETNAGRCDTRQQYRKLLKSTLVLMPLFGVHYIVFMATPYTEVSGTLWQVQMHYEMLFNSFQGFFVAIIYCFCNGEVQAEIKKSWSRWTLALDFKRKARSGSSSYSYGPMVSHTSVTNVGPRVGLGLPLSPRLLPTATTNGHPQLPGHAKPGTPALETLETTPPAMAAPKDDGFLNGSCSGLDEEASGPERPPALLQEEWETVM
T1 sequence (P78324 whole entry, looked up): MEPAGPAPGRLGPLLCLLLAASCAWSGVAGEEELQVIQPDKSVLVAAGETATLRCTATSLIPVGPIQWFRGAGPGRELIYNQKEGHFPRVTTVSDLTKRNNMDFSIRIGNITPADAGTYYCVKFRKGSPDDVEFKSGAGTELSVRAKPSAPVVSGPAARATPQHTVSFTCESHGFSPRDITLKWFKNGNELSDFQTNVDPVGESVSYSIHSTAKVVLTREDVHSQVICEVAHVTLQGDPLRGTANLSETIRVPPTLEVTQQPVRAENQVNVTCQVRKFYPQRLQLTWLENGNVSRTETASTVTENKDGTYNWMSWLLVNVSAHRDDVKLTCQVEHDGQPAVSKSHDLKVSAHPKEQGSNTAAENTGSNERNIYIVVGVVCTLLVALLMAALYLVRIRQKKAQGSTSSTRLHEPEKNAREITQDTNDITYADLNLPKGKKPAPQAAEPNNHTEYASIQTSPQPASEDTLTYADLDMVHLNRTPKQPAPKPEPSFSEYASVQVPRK
T1 sequence (Q08722 whole entry, looked up): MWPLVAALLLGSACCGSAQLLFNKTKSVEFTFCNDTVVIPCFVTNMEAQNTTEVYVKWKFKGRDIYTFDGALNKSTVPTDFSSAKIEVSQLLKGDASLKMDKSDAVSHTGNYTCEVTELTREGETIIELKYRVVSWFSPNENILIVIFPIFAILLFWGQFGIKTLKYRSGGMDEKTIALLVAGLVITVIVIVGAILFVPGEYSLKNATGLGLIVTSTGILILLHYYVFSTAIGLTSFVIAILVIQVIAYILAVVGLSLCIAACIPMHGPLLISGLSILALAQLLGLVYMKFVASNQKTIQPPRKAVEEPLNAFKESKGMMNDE
Sequence of Furin (Homo sapiens) (P09958 whole entry, looked up): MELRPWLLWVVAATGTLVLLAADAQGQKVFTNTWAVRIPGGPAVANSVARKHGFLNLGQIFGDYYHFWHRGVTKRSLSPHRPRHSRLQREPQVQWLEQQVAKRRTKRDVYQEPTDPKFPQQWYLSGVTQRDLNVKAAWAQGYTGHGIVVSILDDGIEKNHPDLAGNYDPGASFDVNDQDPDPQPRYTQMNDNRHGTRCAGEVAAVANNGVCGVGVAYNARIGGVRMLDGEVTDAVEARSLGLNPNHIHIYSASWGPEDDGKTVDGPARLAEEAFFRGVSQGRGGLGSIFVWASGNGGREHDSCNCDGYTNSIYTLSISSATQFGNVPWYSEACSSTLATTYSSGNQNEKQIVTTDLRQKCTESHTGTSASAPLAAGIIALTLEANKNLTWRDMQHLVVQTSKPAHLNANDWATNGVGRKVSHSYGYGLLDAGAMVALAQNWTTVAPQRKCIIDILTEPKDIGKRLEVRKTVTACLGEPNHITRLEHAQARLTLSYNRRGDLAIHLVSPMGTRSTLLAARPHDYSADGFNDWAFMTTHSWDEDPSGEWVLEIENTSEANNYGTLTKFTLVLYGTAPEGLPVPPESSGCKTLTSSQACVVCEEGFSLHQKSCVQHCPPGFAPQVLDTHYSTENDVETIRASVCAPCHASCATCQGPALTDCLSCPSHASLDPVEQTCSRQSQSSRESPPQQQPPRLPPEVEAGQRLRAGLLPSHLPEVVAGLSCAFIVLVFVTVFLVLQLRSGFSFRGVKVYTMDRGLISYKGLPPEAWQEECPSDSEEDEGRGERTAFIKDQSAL

For the molecule `O=C(N[C@@H](Cc1ccccc1)C(=O)CCl)OCc1ccccc1`, the Potency entry in assay [1], in assay [3] and in assay [4] was “inactive” each time. For the same molecule, the outcome in [2] was inactive.

On to `CN1CC(O)C(O)C(O)C1CO` (stereo unspecified), for which the Potency result in assay [1], in assay [3], in assay [4], in assay [5] and in [6] was “inactive” each time. Also, the outcome in [2] was inactive.

On to `Nc1ncnc2c1nc(Br)n2C1OC2COP(=O)(O)O[C@@H]2C1O` (stereo partly specified), for which the Potency entry in assay [1], in [3], in assay [4], in assay [5] and in assay [6] was “inactive” each time. Besides, the outcome in assay [2] was inactive.

In the case of `CCCCCCCCCCCCCCC[C@H](O)[C@H](N)CO`, the Potency entry in assay [1], in [3], in assay [4], in assay [5] and in [6] was “inactive” each time. In assay [2], the result was inactive.

Turning to `CN1CCC2(CCN3CCc4c(oc5ccccc45)C3C2)N(C)C1=O` (stereo unspecified), the Potency result in [1] and in assay [3] was “inactive” throughout. For the same molecule, the outcome in assay [2] was inactive.

Take `NOCC(=O)O`: the Potency result in assay [1], in assay [3], in [4] and in assay [5] was “inactive” in each case. Further, the result in assay [2] was inactive.

For `c1ccc2c(c1)CCC[C@H]2Nc1nc2ccccc2[nH]1`, the Potency result in assay [1], in assay [3], in [4], in [5] and in assay [6] was “inactive” each time. In addition, the result in assay [2] was inactive.

Take `CC1CCN=C(N)S1` (stereo unspecified): the Potency entry in [1], in assay [3], in assay [4], in assay [5] and in [6] was “inactive” each time. In addition, the result in assay [2] was inactive.

Regarding `C=CCN1CCc2c(cc(O)c(O)c2Br)[C@@H](c2ccccc2)C1`, the Potency entry (in assay [1]; in [3]; in assay [4]; with Furin (Homo sapiens); in assay [7]; in assay [8]) was “inactive” each time. Also, the result in assay [2] was inactive. Moreover, the Potency in [5] is 35.5 µM (active); in assay [6] it was 18.9 µM (active).

For `OC[C@H]1O[C@@H](n2cnc3cncnc32)[C@H](O)[C@@H]1O`, the Potency entry in [1], in [3] and in assay [4] was “inactive” in each case. Further, in assay [2], the result was inactive. Moreover, in assay [5], the Potency is 3.16 µM (active).

As for `C[C@](Cc1ccc(O)c(O)c1)(NN)C(=O)O`, the Potency result in assay [1], in [3] and in assay [4] was “inactive” throughout. In assay [2], the outcome was inactive. In [5], the Potency was 39.8 µM (active).

As to `CCCOC(=O)c1c(-c2ccccc2)nc(CC)c(C(=O)SCC)c1CCC`, the Potency entry in [1], in assay [3], in [4] and in assay [5] was “inactive” throughout. In addition, the outcome in assay [2] was inactive.

Consider `Cc1nc(N=Nc2ccc(C(=O)O)cc2)c(COP(=O)(O)O)c(C=O)c1O`, for which the Potency entry in [1], in assay [3], in assay [4] and in assay [5] was “inactive” throughout. The result in assay [2] was inactive.

For `CCCCOC(=O)NS(=O)(=O)c1sc(CC(C)C)cc1-c1ccc(Cn2c(CC)nc3c(C)cc(C)nc32)cc1`, the Potency result in assay [1], in [3], in assay [4], in [5] and in assay [6] was “inactive” throughout. For the same molecule, in assay [2], the result was inactive.

Regarding `CCCCCCCCCC[Si](C)(C)CCC(=O)NC(Cc1ccc(C)cc1)c1ccccc1` (stereo unspecified), the Potency result in [1], in [3], in assay [4] and in assay [5] was “inactive” each time. Moreover, the outcome in assay [2] was inactive.

In the case of `NC(=O)CNCCC(c1ccccc1)c1ccccc1`, the Potency entry in assay [1], in [3], in assay [4], in assay [5] and in assay [6] was “inactive” each time. The outcome in assay [2] was inactive.

For the molecule `[Li+]`, the Potency result in [1], in [3], in assay [4], in assay [5] and in assay [6] was “inactive” each time. Also, the outcome in assay [2] was inactive.

Consider `Oc1cc(O)c2c(c1)O[C@H](c1ccc(O)c(O)c1)[C@@H](O)C2`, for which the Potency result in [1], in assay [3] and in assay [4] was “inactive” in each case. Besides, in assay [2], the result was inactive. For the same molecule, the Potency in [5] is 44.7 µM (active).

Consider `O=C(O)CCC/C=C\C[C@@H]1[C@@H](/C=C/[C@H](O)C2Cc3ccccc3C2)[C@@H](F)C[C@@H]1O`, for which the Potency result in assay [1], in assay [3], in [4], in assay [5] and in assay [6] was “inactive” each time. For the same molecule, the result in assay [2] was inactive.

With `COc1cc(CNC(=O)CCCCCCC(C)C)ccc1O`, the Potency result in assay [1], in assay [3] and in assay [4] was “inactive” throughout. The result in assay [2] was inactive.

Take `N[C@@H](Cc1ccc(F)cc1)C(=O)O`: the Potency result in assay [1], in assay [3], in assay [4] and in assay [5] was “inactive” each time. For the same molecule, the outcome in assay [2] was inactive.

`Cc1cccc(C2CN(C)CCc3c2cc(O)c(O)c3Cl)c1` (stereo unspecified): the Potency result in assay [1] and in [3] was “inactive” throughout. Moreover, the outcome in assay [2] was inactive.

Take `C=C1C[C@@]23CC[C@H]4[C@@](C)(CCC[C@@]4(C)C(=O)OC4OC(CO)C(O)C(O)C4O)[C@@H]2CC[C@]1(OC1OC(CO)C(O)C(O)C1OC1OC(CO)C(O)C(O)C1O)C3` (stereo partly specified): the Potency result in assay [1], in assay [3], in assay [4], in assay [5] and in [6] was “inactive” each time. The outcome in assay [2] was inactive.

On to `Oc1ccc(Cn2cc[nH]c2=S)cc1`, for which the Potency result in assay [1], in assay [3], in [4] and in assay [6] was “inactive” throughout. For the same molecule, the result in assay [2] was inactive. Further, the Potency in assay [5] is 50.1 µM (active).

`O=C1C2C=CC=CC2=NC(=S)N1CCN1CCC(=C(c2ccc(F)cc2)c2ccc(F)cc2)CC1` (stereo unspecified): the Potency entry in assay [1], in assay [3], in assay [4] and in [5] was “inactive” in each case. In addition, the outcome in assay [2] was inactive.

Turning to `NC(C(=O)N[C@@H]1C(=O)N2C(C(=O)O)=C(Cl)CS[C@H]12)c1ccccc1` (stereo partly specified), the Potency result in [1], in [3], in [4] and in assay [5] was “inactive” throughout. In assay [2], the result was inactive.

As to `N=S(=O)(O)Cc1noc2ccccc12`, the Potency entry in assay [1], in [3] and in assay [4] was “inactive” in each case. The outcome in assay [2] was inactive.

Regarding `C=CC1(C)CC(=O)C2(O)C(C)(O1)C(OC(C)=O)C(O)C1C(C)(C)CCC(O)C12C` (stereo unspecified), the Potency result in assay [1], in assay [3], in assay [5] and in [6] was “inactive” in each case. In addition, in assay [2], the outcome was inactive. Also, the Potency in [4] was 21.2 µM (active).

As to `CCCc1c(-c2ccc(O)cc2)nn(-c2ccc(O)cc2)c1-c1ccc(O)cc1`, the Potency result in assay [1], in [3], in assay [4] and in assay [5] was “inactive” each time. In addition, the result in assay [2] was inactive.

Take `CCC(=O)N1CCN(C(=O)c2ccccc2)CC1`: the Potency result in assay [1], in assay [3], in assay [4], in assay [5] and in [6] was “inactive” throughout. Moreover, the result in [2] was inactive.

Turning to `C=C(C)C1CC=C(C(=O)O)CC1` (stereo unspecified), the Potency entry in assay [1], in assay [3], in assay [4], in [5] and in [6] was “inactive” in each case. Besides, the outcome in assay [2] was inactive.

Consider `NCCC1CCCC(CCN)N1` (stereo unspecified), for which the Potency result in [1], in assay [3], in assay [4] and in assay [5] was “inactive” throughout. Further, the outcome in [2] was inactive.
